Assay [1] in a line: Primary qHTS for inhibitors of nuclear receptor binding SET domain protein 2 (NSD2) in an RCH-ACV wild type WT cells (2C) (AID 1645877). Also: nearly all actives have a fitted effect of over 70% in size. Also: potency is read from the fitted curve at half-maximal effect. As to activity change, negative = cell killing: % is scaled to controls: 0 for no effect and ±100 for the full control effect.
The target of assay [2] is Glutathione peroxidase 1 (Homo sapiens) (UniProt P07203). The assay can be described thus: Primary qHTS Assay for Inhibitors of Recombinant Selenoprotein Glutathione Peroxidase 1 (GPX1) (AID 1845191). Also: nearly all actives have a fitted effect of over 65% in size. As to activity, negative = inhibition: % is scaled to controls: 0 for no effect and ±100 for the full control effect. The essentials: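 GR-coupled readout: NADPH consumption tracked by fluorescence, ex 340/em 450 nm, at t=0 and after 15 min at RT. Final mix 10 nM GPX1, 1 mM GSH, 0.5 mM CHP, 0.5 mM NADPH, 100 nM GR, 0.01% BSA, following 30 min enzyme–compound preincubation.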
On the technique in general: In qHTS, concentration-response curves come from the screen itself.

In assay [3] the target is Phospholipid hydroperoxide glutathione peroxidase GPX4 (Homo sapiens) (UniProt P36969). The assay is described as follows: Primary qHTS Assay for Inhibitors of Recombinant Selenoprotein Glutathione Peroxidase 4 (GPX4) (AID 1845192). Also: nearly all actives have a fitted effect of over 65% in size. As to activity change, negative = inhibition: series mostly up to about 50 µM; % is scaled to controls: 0 for no effect and ±100 for the full control effect. The method in brief:
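Steps: GPX4 plus compound, 30 min RT; add GR/GSH/NADPH master mix; start with cumene hydroperoxide; read 340/450 nm fluorescence at 0 and 15 min. Finals were 200 nM GPX4, 1 mM GSH, 0.5 mM CHP, 0.5 mM NADPH, 100 nM GR.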

For assay [4], the target named is Luciferin 4-monooxygenase (Photinus pyralis) (UniProt P08659). The assay is described as follows: Primary firefly luciferase (FLuc) qHTS assay for identification of artifact compounds. (AID 1845220). Also: nearly all actives have a fitted effect of over 60% in size.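 As to activity change, negative = inhibition: series mostly up to about 54 µM; plate controls were DMSO vehicle for no effect and no enzyme for full effect.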 The essentials:
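Titrated compounds were incubated 15 min at RT, protected from light, with luciferin and ATP at 10 uM; reaction started with 10 nM FLuc, luminescence imaged at 5 min, and concentration-response fitted by Hill equation.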

Assay [5] can be described thus: Primary fluorescence-based thiol-reactive (MSTI) qHTS assay for identification of artifact compounds. (AID 1845221). Also: nearly all actives have a fitted effect of over 65% in size. Also: potency is read from the fitted curve at half-maximal effect.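 As to activity change, negative = thiol reactive: series mostly up to about 54 µM; thiol-reactive compounds lower the probe fluorescence signal.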 The essentials: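 MSTI probe at 4 uM final in 2% DMSO/PBS pH 7.4; compounds, 1 h at room temperature in dark. Fluorescence Ex/Em 525/598 nm, normalised to Acetyl-MSTI and MSTI, fitted to 4-parameter Hill.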
Assay [6] concerns Nanoluciferase (engineered Oplophorus gracilirostris luciferase). The assay is described as follows: Primary Nanoluciferase (NLuc) qHTS assay for identification of artifact compounds. (AID 1845222).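 Also: NLuc secreted into diluted conditioned medium of S16 cells; series mostly up to about 54 µM; 0% = DMSO and -100% = no enzyme.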 The essentials:
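qHTS format, against NLuc in S16 cell-conditioned medium. Nano-Glo substrate 1:100 was added after 15 min at room temperature. Luminescence was taken after a further 5 min.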

Assay [7] can be described thus: Primary redox qHTS assay for identification of artifact compounds. (AID 1845223).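 Also: 0% = DMSO and 100% = reference compound.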 The essentials:
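Redox-cycling detection via DTT (250 uM final) oxidation coupled to Amplex Red (25 uM)/HRP (250 mU/mL) in HBSS. 15 min preincubation plus 30 min after DTT, room temperature. Ex/Em 525/598 nm; 4-parameter Hill fit against DMSO and 10 uM DA3003.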

“And” between values parts separate entries of the source, which are not always exact repeats. Equal values may be shown once. A number with no mark means an inactive call. Inconclusive results are not listed. The source made the active and inactive calls. Calls follow the shape of the dose curve; as a rule, active = well fitted curve in the direction sought with a large enough effect; inconclusive = small, poorly fitted or top-dose-only effect, or another doubt; inactive = no such curve, though single readings can be large; an effect the other way counts as inactive or inconclusive.

Sequence of Glutathione peroxidase 1 (Homo sapiens) (P07203 whole entry, looked up): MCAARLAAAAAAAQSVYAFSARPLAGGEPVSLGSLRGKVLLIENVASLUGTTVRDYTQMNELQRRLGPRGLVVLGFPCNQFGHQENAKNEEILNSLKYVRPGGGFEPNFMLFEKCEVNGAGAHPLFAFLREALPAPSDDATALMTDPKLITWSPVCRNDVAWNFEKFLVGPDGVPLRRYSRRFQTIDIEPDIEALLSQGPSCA
Sequence of Phospholipid hydroperoxide glutathione peroxidase GPX4 (Homo sapiens) (P36969 whole entry, looked up): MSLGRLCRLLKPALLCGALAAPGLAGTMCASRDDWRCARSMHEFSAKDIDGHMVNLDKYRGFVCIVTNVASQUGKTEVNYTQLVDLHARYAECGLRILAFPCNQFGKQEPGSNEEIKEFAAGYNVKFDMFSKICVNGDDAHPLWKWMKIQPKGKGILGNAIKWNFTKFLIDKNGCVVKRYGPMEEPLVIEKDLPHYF

As for `COc1cc(O)cc(C)c1C(=O)O[C@@H]1[C@H](O)[C@@H](CO)O[C@H]1n1ccc(=O)[nH]c1=O`, the Potency entry in assay [1], in assay [2], in assay [3], in assay [4], in assay [5] and in assay [6] was “inactive” in each case. In assay [7], the Potency result is “inactive”.

Take `CC(=O)N[C@@H](C(=O)O[C@H]1CCC(C)(C)[C@@H]2CCC3=C(COC3=O)[C@@]12C)C(C)C`: the Potency result in assay [1], in assay [2], in assay [3], in assay [4], in assay [5] and in assay [6] was “inactive” throughout. In addition, the Potency entry in assay [7] is “inactive”.

Take `C=C1C[C@@]23CCC4[C@@](C)(CCC[C@@]4(C)C(=O)OC)C2CC[C@@H]1C3` (some centres not stated): the Potency entry in assay [1], in assay [2], in assay [3], in assay [4], in assay [5] and in assay [6] was “inactive” in each case. Besides, the Potency result in assay [7] was “inactive”.

For the molecule `C=C[C@]1(C)C=C2CCC3C(C)(CCC[C@@]3(C)C(=O)O)C2CC1` (some centres not stated), the Potency entry in assay [1], in assay [2], in assay [3], in assay [4], in assay [5] and in assay [6] was “inactive” in each case. Also, in assay [7], the Potency entry was “inactive”.

As for `COc1cc(OC)c(/C=C/S(=O)(=O)Cc2ccc(OC)c(NCC(=O)O)c2)c(OC)c1`, the Potency is 51.5 nM (active) and 46.8 nM (active) in assay [1]; 3.36 µM (active) in assay [5]. The Potency entry in assay [2], in assay [3], in assay [4], in assay [6] and in assay [7] was “inactive” each time.

Consider `C=CC[C@]12C[C@@H](OC)C(=O)C(OC)=C1O[C@@H](c1cc(OC)c3c(c1)OCO3)[C@@H]2C`, for which the Potency result in assay [1], in assay [2], in assay [3], in assay [4], in assay [5] and in assay [6] was “inactive” throughout. Also, in assay [7], the Potency entry is “inactive”.

Turning to `C[C@@H]1CC[C@]2(C(=O)O[C@@H]3O[C@H](CO)[C@@H](O)[C@H](O)[C@H]3O)CC[C@]3(C)C(=CCC4[C@@]5(C)C[C@@H](O)[C@H](O)[C@](C)(C(=O)O)C5CC[C@]43C)[C@@H]2[C@]1(C)O` (some centres not stated), the Potency entry in assay [1], in assay [2], in assay [3], in assay [4], in assay [5] and in assay [6] was “inactive” in each case. The Potency entry in assay [7] is “inactive”.

`CC1OC(OC2C(C)OC(OC3C(O)C(CO)OC(O[C@H]4CC[C@@]5(C)C(CC[C@]6(C)C5CC=C5C7[C@@H](C)[C@H](C)CC[C@]7(C(=O)O)CC[C@]56C(=O)O)C4(C)C)C3O)C(O)C2O)C(O)C(O)C1O` (some centres not stated): the activity change, negative = cell killing in assay [1] was -0.67% [at 9.23 µM]. Moreover, the Potency result in assay [2] and in assay [3] was “inactive” each time. The activity change, negative = inhibition in assay [4] was 1.66% [at 11.6 µM]. Further, in assay [5], the activity change, negative = thiol reactive was 65.9% [at 11.5 µM]. For the same molecule, the activity, negative = inhibition in assay [6] is -3.75% [at 11.6 µM]. For the same molecule, in assay [7], the redox activity (% of DA3003) was -18.3% [at 11.5 µM].

Take `C[C@@H]1O[C@@H](O[C@H]2[C@H](O[C@H]3[C@H](O[C@H]4CC[C@@]5(C)C(CC[C@]6(C)C5CC=C5[C@@H]7CC(C)(C)C[C@@H](O)[C@]7(C)CC[C@]56C)[C@@]4(C)CO)O[C@H](C(=O)O)[C@@H](O)[C@@H]3O)OC[C@H](O)[C@@H]2O)[C@H](O)[C@H](O)[C@H]1O` (some centres not stated): in assay [1], the activity change, negative = cell killing is -3.15% [at 9.23 µM]. Further, the Potency entry in assay [2] and in assay [3] was “inactive” each time. Also, the outcome in assay [4] is “inactive [at 11.6 µM]”. For the same molecule, in assay [5], the activity change, negative = thiol reactive is 129% [at 11.5 µM]. The activity, negative = inhibition in assay [6] was -0.768% [at 11.6 µM]. Further, in assay [7], the redox activity (% of DA3003) is 17.9% [at 11.5 µM].

For the molecule `CC(C)=CCC[C@](C)(O[C@@H]1O[C@H](CO)[C@@H](O)[C@H](O)[C@H]1O)[C@H]1CC[C@]2(C)[C@@H]1[C@H](O)CC1[C@@]3(C)CC[C@H](O)C(C)(C)C3[C@@H](O[C@@H]3O[C@H](CO)[C@@H](O)[C@H](O)[C@H]3O)C[C@]12C` (some centres not stated), the Potency result in assay [1], in assay [2], in assay [3], in assay [4], in assay [5] and in assay [6] was “inactive” in each case. For the same molecule, in assay [7], the Potency result was “inactive”.

Take `N#Cc1c(Oc2ccc(F)c(NC(=O)Cc3cccc(C(F)(F)F)c3)c2)ccc2nc(NC(=O)C3CC3)sc12`: the Potency in assay [1] was 1.15 µM (active). Further, the Potency entry in assay [2], in assay [3], in assay [4], in assay [5], in assay [6] and in assay [7] was “inactive” throughout.

For the molecule `CN[C@H](C(=O)N[C@H](C(=O)N(C)[C@H](/C=C(\C)C(=O)O)C(C)C)C(C)(C)C)C(C)(C)c1ccccc1`, the Potency entry in assay [1], in assay [2], in assay [3], in assay [4], in assay [5] and in assay [6] was “inactive” in each case. In addition, the Potency entry in assay [7] was “inactive”.

In the case of `C/C=C(\C)C(=O)OCC1OC(OC2OC(COC(=O)/C(C)=C/C)C(OC3OC(CO)C(OC(=O)/C(C)=C/C)C(OC(=O)/C(C)=C/C)C3O)C(O)C2O)C(O)C(O)C1OC1OC(CO)C(OC(=O)/C(C)=C/C)C(OC(=O)/C(C)=C/C)C1O` (configuration not stated), in assay [1], the activity change, negative = cell killing is -15.3% [at 9.23 µM]. Besides, the Potency result in assay [2] and in assay [3] was “inactive” each time. For the same molecule, the outcome in assay [4] was “inactive [at 11.6 µM]”. In addition, the activity change, negative = thiol reactive in assay [5] was 7.54% [at 11.5 µM]. Besides, the activity, negative = inhibition in assay [6] was 0% [at 11.6 µM]. The redox activity (% of DA3003) in assay [7] was 2.12% [at 11.5 µM].

As to `CC1(C)CCC(C)(C)c2cc(C3(c4ccc(C(=O)O)cc4)OCCO3)ccc21`, the Potency entry in assay [1], in assay [2], in assay [3], in assay [4], in assay [5] and in assay [6] was “inactive” throughout. In assay [7], the Potency entry was “inactive”.

Regarding `C/C1=C\CCC(C)CCO[C@@H]2O[C@H](CO[C@@H]3OC[C@H](O)[C@H](O)[C@H]3OC1=O)[C@@H](O)[C@H](O)[C@H]2O` (some centres not stated), the Potency entry in assay [1], in assay [2], in assay [3], in assay [4], in assay [6] and in assay [7] was “inactive” in each case. For the same molecule, the Potency in assay [5] was 8.22 µM (active).

On to `C=CC(C)(CC/C=C(\C)C(=O)OC)OC1OC(COC(=O)CC(C)(O)CC(=O)O)C(OC2OC(CO)C(O)C(O)C2O)C(O)C1O` (configuration not stated), for which the Potency result in assay [1], in assay [2], in assay [3], in assay [4], in assay [5] and in assay [6] was “inactive” in each case. In assay [7], the Potency entry was “inactive”.

These data come from PubChem BioAssay (NCATS).
